Compound activity as filed in PubChem.
KAT2A inh: qHTS Assay for Inhibitors of GCN5L2 | Histone acetyltransferase KAT2A (Homo sapiens), Q92830 | AID 504327, 2011 | hit rate 0.21% among 390,000 | GCN5L2 HAT assay, ThioGlo1 CoA-SH fluorescence | Potency, µM (titrated, usually from 58.9 µM), for inactives: at the highest dose activity change, negative = inhibition, most hits filed as inhibitors
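Fluorescence readout, Ex340nm/Em540nm: ThioGlo1 (50uM final) reacts with free CoA thiol released as 20nM GCN5L2 acetylates H3(1-25) peptide (75uM) using acetyl-CoA (70uM). Compound and enzyme sat 15 min beforehand; 20 min room-temperature reaction.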
uPA surface inh: qHTS for Inhibitors of Cell Surface uPA Generation; hit rate 0.31% among 330,000; cell surface uPA generation assay, qHTS; Potency, µM (titrated, usually from 38.3 µM), without a hit: at the top dose activity change, negative = inhibition, hits mostly inhibitors; active = well fitted inhibition curve with a large enough effect; inconclusive = small, poorly fitted or top-dose-only effect; inactive = no such curve, though single readings can be large or run the other way; tested in mouse RAW 264.7 cells; also: nearly all actives have a fitted effect of over 55% in size
BCR signal inh: qHTS Assay to Find Inhibitors of Chronic Active B-Cell Receptor Signaling. ABC-DLBCL IkBa-CBG/CBR reporter, luminescence ratio, 4 h. Potency, µM (highest dose often 46.1 µM), without a hit: at the highest dose activity change, negative = inhibition, usual class: inhibitors. hit rate 0.05% among 340,000; active = well fitted inhibition curve with a large enough effect in the signal ratio, with a control signal flat, not every such curve was filed as active; inconclusive = small, poorly fitted or top-dose-only effect, or effect the other way, or a change in a side signal; the % refers to the signal ratio;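 also: plate controls were basal doxycycline-induced cells for no effect and cells given 10 µM MG132 for full effect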
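Cell line TMD8 (human ABC DLBCL), stably expressing tet-inducible CBG68-IkBa fusion and CBR; IMDM/0.5% FBS; cpd up to 46 uM; dox induction, 4 h, 37C/5% CO2; dual luminescence; green/red ratio; MG132 control.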
USP2a block: qHTS Assay for Inhibitors of Ubiquitin-specific Protease USP2a Using CHOP2 as the Reporter | Potency, µM (series often up to 38.3 µM), for the others: top-dose activity change, negative = inhibition, actives largely listed as inhibitors | USP2 core, Ub-CHOP2 coupled fluorogenic reporter, 485/531 | hit rate 0.01% among 330,000;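 also: plate controls were DMSO wells for no effect and full inhibition by NEM control for full effect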
Target sequence (O75604 whole entry, looked up): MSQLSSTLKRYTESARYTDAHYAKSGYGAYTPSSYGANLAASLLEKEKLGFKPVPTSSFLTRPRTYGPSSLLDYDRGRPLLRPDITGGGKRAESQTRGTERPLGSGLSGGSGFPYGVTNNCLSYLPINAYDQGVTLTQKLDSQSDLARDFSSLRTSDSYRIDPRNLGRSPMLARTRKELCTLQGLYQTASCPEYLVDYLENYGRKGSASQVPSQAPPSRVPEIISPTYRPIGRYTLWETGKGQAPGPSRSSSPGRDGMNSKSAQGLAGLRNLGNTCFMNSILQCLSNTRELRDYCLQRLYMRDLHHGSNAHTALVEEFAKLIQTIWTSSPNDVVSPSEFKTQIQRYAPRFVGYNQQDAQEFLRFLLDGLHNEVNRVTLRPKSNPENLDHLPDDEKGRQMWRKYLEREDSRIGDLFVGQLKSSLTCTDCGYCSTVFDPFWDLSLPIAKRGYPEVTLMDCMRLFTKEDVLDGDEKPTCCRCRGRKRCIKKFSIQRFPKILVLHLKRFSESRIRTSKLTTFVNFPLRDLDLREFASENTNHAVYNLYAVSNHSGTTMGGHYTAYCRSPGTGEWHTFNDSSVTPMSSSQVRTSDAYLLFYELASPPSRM
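Cell-free coupled assay: 10nM USP2 core preincubated 30min RT with compound in Tris-HCl pH 8.0/CaCl2/CHAPS buffer, then 25nM Ub-CHOP2 and 25nM reporter substrate; fluorescence (Ex 485/Em 531) read after 60min RT, normalized to NEM inhibition, concentration-response curves fitted.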
RGS4 inhibitor: Inhibitors of Regulator of G Protein Signaling (RGS) 4: qHTS; Regulator of G-protein signaling 4 (Homo sapiens), P49798; Transcreener GDP fluorescence polarization, RGS4-accelerated GTP hydrolysis; Potency, µM (titrated, usually from 114 µM), for the others: at the highest dose activity change, negative = inhibition, usual class: inhibitors; hit rate 0.039% among 390,000; also: nearly all actives have a fitted effect of over 75% in size
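MLSMR compounds (23 nl, pin-transferred) preincubated 10 min at room temperature with a 500nM (2x) first reagent, then RGS4 at 900nM (2x) plus Transcreener GDP mix added; fluorescence polarization (620/688 nm) read before and after 90 min at 30 °C.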
Eya2 inh: qHTS Assay for Inhibitors of the Phosphatase Activity of Eya2 | Protein phosphatase EYA2 (Homo sapiens), O00167 | recombinant Eya2, OMFP fluorescence dephosphorylation (OMFP is methylfluorescein phosphate) | Potency, µM (highest dose often 76.9 µM), for inactives: top-dose activity, negative = inhibition, actives largely listed as inhibitors | hit rate 0.006% among 330,000 | AID 488837, 2010
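Eya2 (0.2 uM) preincubated 10 min at ambient with compound, then OMFP substrate added at 50 uM; 10 min reaction in 50 mM HEPES pH 7.5, 50 mM NaCl, 5 uM MgCl2, 0.05% BSA, 1 mM DTT. Fluorescence read at Ex 485/Em 525 nm.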
* marks the source's active call; other numbers are inactive results; i = inactive; ? = inconclusive; . = no result given; ! = not active in a repeat; [ ] = another dose, or the depositor's remark. This is a sample that favours compounds with a hit; in the whole collection about 0.52% have one here. Unless noted, calls follow the shape of the dose curve; as a rule, active = well fitted curve in the direction sought with a large enough effect; inconclusive = small, poorly fitted or top-dose-only effect, or another doubt; inactive = no such curve, though single readings can be large; an effect the other way counts as inactive or inconclusive. Unless noted, % is scaled to controls: 0 for no effect and ±100 for the full control effect; potency is read from the fitted curve at half-maximal effect.

SMILES	KAT2A inh	uPA surface inh	BCR signal inh	USP2a block	RGS4 inhibitor	Eya2 inh
O=C(CCn1cnc(-c2ccccc2)c1-c1ccccc1)N/N=C/c1ccc(O)cc1	5%	?	-14%	-1%	-14%[11.4 µM]	1%
Cc1ccccc1-c1nnc(SCC(=O)N2CCCc3ccccc32)o1	-10%	.	.	.	-16%	.
CCC(C)Sc1cccc(-c2nc3ccc(C)cn3c2NC2CCCCC2)c1 (centres undefined)	?	5%	11%	2%	7%	1%
N#CC(=C(\N)Sc1ccccc1N)/C(C#N)=C(/N)Sc1ccccc1N	-15%	.	.	.	9.5µM*	5%
Cc1cccc(NC(=O)c2ccc(S(=O)(=O)N3CCCCC3)cc2)n1	-3%	7%	8%	0%	15%	-19%
Cc1ccc(S(=O)(=O)N[C@@H](Cc2ccccc2)C(=O)CCl)cc1	-19%	5µM*	?	4%	7.5µM*	-8%
CC[C@H](C)C(=O)O[C@H]1CCC=C2C=C[C@H](C)[C@H](CC[C@@H]3C[C@@H](O)CC(=O)O3)[C@H]21	-17%	1.3µM*	?	-1%	-10%[56.9 µM]	-7%
COCCn1c(=O)c(-c2cc(F)cc(F)c2)nc2cnc(N3CCN(C)CC3)nc21	-18%	.	.	.	.	.
O=C(C1CCCN(Cc2ccccc2F)C1)N1CCCCC1 (centres undefined)	-2%	2%	-7%	2%	-17%	4%
Cc1oc2c(c1C(=O)N1CCC(C)CC1)C(=O)c1ccccc1C2=O	1%	10µM*	-1%	-3%	-2%	-2%
O=C(c1ccc2c(=O)n(CC3CCCO3)c(=S)[nH]c2c1)N1CCN(C(=O)c2ccco2)CC1 (centres undefined)	.	.	.	.	-28%	.
O=C(Nc1nc(-c2ccccn2)cs1)c1ccc(Cl)s1	-25%	?	-2%	-13%	12%	32%
CCOC(=O)COc1cccc2c(=O)n(CC(=O)NCc3ccc4c(c3)OCO4)ccc12	0%	1µM*	?	-1%	19%	0%
COc1ccc(-c2cc(=O)c3cc(OC)ccc3o2)cc1	-26%	1.4µM*	?	0%	-1%	6%
Cn1c(=O)c(C(=O)Nc2ncccc2O)c(O)c2ccccc21	-21%	-1%	?	?	-10%	56µM*
COc1ccccc1-c1nc(-c2ccccn2)no1	-4%	1.4µM*	?	-1%	5%	4%
O=C1[C@@H]2Cc3c([nH]c4ccccc34)C(c3ccccc3)N2C(=O)CN1C1CC1 (some centres undefined)	7%	-1%	-2%	-5%	-10%	23%
COc1cccc(C(=O)Oc2c(Br)cc(Br)cc2/C=N/NC(=O)c2cc(C)[nH]n2)c1	-2%	4µM*	?	-7%	21%	0%
CCOc1ccc(-c2nc(Cn3c(=O)cc(-c4ccccc4)c4c(C)nn(C)c43)c(C)o2)cc1	-9%	.	.	.	-4%	.
O=C1CC2(CCCCC2)CC(=O)N1CCc1ccccc1	.	-2%	.	.	13%	.
C=CCNC(=S)NNC(=O)COc1ccc2cc(Br)ccc2c1	6%	.	?	-10%	-9%	-19%
CC1CC(C)CN(C(=O)/C=C/c2ccc([N+](=O)[O-])s2)C1 (centres undefined)	-13%	3.5µM*	?	2%	-17%	-10%
O=c1c2ccccc2sn1-c1ccc(F)cc1	2µM*	?	?	0%	-136%	-6%
CCc1nn2c(=O)cc(COC(=O)c3cccc(NC(=O)COc4ccccc4F)c3)nc2s1	25%	.	.	.	-37%	.
CCCCC#Cc1nc(NC)c2ncn([C@@H]3O[C@H](CO)[C@@H](O)[C@H]3O)c2n1	?	.	.	.	?	-2%
SMILES	KAT2A inh	uPA surface inh	BCR signal inh	USP2a block	RGS4 inhibitor	Eya2 inh
Cc1ccc(N(CC(=O)NC2CCCCC2)C(=O)c2ccc(C)s2)cc1	4µM*	10%	?	1%	14%	?
Nc1ccccc1SCc1ccccc1	-3%	0%	0%	-8%	-36%[56.9 µM]	-16%
COc1ccc(/C=N/NC(=O)CCSc2nc3ccccc3s2)cc1	-7%	4µM*	?	-1%	6%[11.4 µM]	8%
O=[N+]([O-])/C=C\c1ccc(N2CCOCC2)cc1	.	8.9µM*	.	.	-39%[56.9 µM]	.
O=C(C1CCCN(Cc2ccccc2C(F)(F)F)C1)N1CCCCC1 (centres undefined)	1µM*	2%	-4%	3%	-2%	-2%
O=[N+]([O-])c1cc([N+](=O)[O-])c2nonc2c1Nc1ccccc1O	0%	5.6µM*	?	-1%	3%	6%
Cc1cccc(-n2ncc3c(N(C)C4CCCCC4)ncnc32)c1	-12%	1.4µM*	?	10%	-12%	-7%
O=C(O)C1Nc2c(O)cc(Cl)c([N+](=O)[O-])c2C2C=CCC12 (centres undefined)	3.2µM*	8%	2%	?	?	11%
Oc1c(I)cc(I)c2cccnc12	-1%	9%	-2%	0%	-29%	10%
O=C(O)c1cccc(/C=C2/C[C@@H]3[C@@H](/C=C/[C@@H](O)C4CCCCC4)[C@H](O)C[C@@H]3O2)c1	-15%	.	.	.	.	.
COc1cc(SC)ccc1C(=O)Nc1ncc(C)s1	-13%	3.5µM*	?	2%	3%[56.9 µM]	-7%
COc1ccc(OC)c2c1C(=O)c1ccccc1C2=O	-11%	-9%	-5%	?	1%	40%
CCCCC12CN3CC(C)(CN(C1)C3c1ccc(OCc3ccccc3)cc1)C2=O (centres undefined)	-4%	.	.	.	12%	.
